Screening data as filed in PubChem BioAssay.
HSP90 refold inh = inhibitors of HSP90 luciferase refolding in rabbit reticulocyte lysate. luciferase refolding luminescence, 3 h. inhibition, % at 5.6 µM. 290,000 tested, 0.91% active. AID 1789;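 active means inhibition above the screen-wide mean plus 3 SD, computed separately per campaign, cut at about 16% in these data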;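 further: inhibitors lower the luminescence because luciferase stays unfolded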
HSF-1 act = increases HSF-1 driven luciferase reporter signal; AID 504408; NIH3T3-HGL HSF-1 luciferase reporter, MG132, 8 h; 100% = twice DMSO control signal; activation, % at 9 µM; 300,000 tested, 1.7% active;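 active means mean replicate activation of at least 50% with a set share of replicates each reaching 50%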
HSF1 inh = HSF1 inhibition; 300,000 tested, 0.77% active; NIH3T3-HGL HSE-luciferase, MG132-induced, luminescence 8 h; stronger effect = lower value; activity change, negative = inhibition, % at 7.5 µM (by protocol);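 active means more than half of replicate wells show activity change below -50%, luminescence cut by over half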;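 further: luciferase reports HSF-1 transcriptional activity via heat shock element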
AHR act = human AHR activation. P35869. AHR-responsive luciferase reporter cells, luminescence. activation, % at 5 µM. 320,000 tested, 2.5% active. AID 2796; in the data active means activation above about 47%
Target sequence (P35869 whole entry, looked up): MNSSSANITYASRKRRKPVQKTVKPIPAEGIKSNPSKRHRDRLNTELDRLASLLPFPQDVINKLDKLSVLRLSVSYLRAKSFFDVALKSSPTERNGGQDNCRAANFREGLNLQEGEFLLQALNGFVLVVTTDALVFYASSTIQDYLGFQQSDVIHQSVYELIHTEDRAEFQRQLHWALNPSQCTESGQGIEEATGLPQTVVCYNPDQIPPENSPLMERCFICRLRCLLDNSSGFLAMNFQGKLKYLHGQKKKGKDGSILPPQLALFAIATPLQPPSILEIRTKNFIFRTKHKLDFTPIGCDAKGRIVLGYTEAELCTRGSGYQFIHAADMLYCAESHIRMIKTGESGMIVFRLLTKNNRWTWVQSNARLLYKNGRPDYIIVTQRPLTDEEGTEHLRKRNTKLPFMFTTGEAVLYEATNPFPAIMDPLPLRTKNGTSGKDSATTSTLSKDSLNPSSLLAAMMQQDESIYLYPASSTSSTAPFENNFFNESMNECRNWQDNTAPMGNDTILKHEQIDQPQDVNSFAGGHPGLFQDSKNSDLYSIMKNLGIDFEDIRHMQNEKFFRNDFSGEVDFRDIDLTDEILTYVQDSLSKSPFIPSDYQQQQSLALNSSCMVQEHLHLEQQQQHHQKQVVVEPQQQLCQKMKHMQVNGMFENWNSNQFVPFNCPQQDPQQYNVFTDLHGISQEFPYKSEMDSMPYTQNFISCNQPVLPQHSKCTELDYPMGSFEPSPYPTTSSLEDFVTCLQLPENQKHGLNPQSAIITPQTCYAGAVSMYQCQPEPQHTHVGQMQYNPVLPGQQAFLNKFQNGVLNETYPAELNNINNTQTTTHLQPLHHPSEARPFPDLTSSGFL
GAA850 FXN act = frataxin GAA850 promoter activation; activation, % at 6 µM; 360,000 tested, 0.56% active; HEK293 lucGAA850 FXN promoter luciferase reporter, 24 h; percent of 10 µM SAHA response;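 active means activation above the average of all compounds screened plus 3 SD, cutoff fixed separately per campaign, cut at about 7.5% in these data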
DAX1 inh = NR0B1 (DAX1) inhibition. inhibition, % at 6.75 µM. 340,000 tested, 0.99% active. AID 504766. HEK293 Gal4-DAX1 luciferase reporter, luminescence;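 active means inhibition above the mean over all tested compounds plus 3 SD, cut at about 4.2% in these data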;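 further: inhibition shows as a rise in luminescence from relieved DAX1 repression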
HSP90 inh confirm = HSP90 inhibition, confirmation assay; shares compounds with HSP90 refold inh; inhibition, % at 5.9 µM; rabbit reticulocyte lysate, luciferase refolding luminescence, 3 h; 2,300 tested, 64% active; in the data active means inhibition above about 18%
FLuc counter = counter-screen for HSP90 inhibitors: inhibitors of firefly luciferase. shares compounds with HSP90 refold inh. purified native firefly luciferase, luminescence. inhibition, % at 5.9 µM. 2,300 tested, 48% active;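 active means inhibition above the mean inhibition of all tested sample wells plus 3 SD, cut at about 10% in these data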
AHR act confirm = confirmation of human aryl hydrocarbon receptor activators; shares compounds with AHR act; human cells, AHR-responsive luciferase reporter, luminescence; activation, % at 9 µM; 2,300 tested, 87% active; AID 2845; in the data active means activation above about 49%;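 further: HepG2 hepatoma cells carrying a DRE-driven firefly luciferase reporter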
PXR counter = counter-screen for AHR activators: human PXR activators; shares compounds with AHR act; cell-based PXR reporter, luciferase luminescence; activation, % at 11.6 µM; 2,300 tested, 88% active; AID 434939; in the data active means activation above about 11%;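 further: human hepatoma DPX-2 cells expressing full-length human PXR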
GAA30 counter = counter-screen for GAA850 frataxin promoter activators: GAA30 promoter activation; HEK293 lucGAA30 FXN promoter luciferase, 24 h; DMSO = 0%, 5 µM ipriflavone = 100%; activation, % at 6 µM; shares compounds with GAA850 FXN act; 1,900 tested, 66% active;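 active means mean activation above the mean of solvent-only control wells plus 3 SD, cut at about 22% in these data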;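 further: counterscreen of GAA850 promoter hits where activity marks nonselective or luminescence artifacts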
GAA850 confirm = GAA850 FXN promoter activation confirmation; 1,900 tested, 86% active; HEK293 lucGAA850 FXN promoter luciferase reporter, 24 h; 100% = activation by SAHA; shares compounds with GAA850 FXN act; activation, % at 6 µM;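 active means mean activation above a set limit taken from the primary screen, cut at about 8% in these data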
Of the large screens only hits and unclear results are named; the others gave an inactive call (follow-up assays come after a bar, where shown). Sampled rows, rich in hits. Any-hit rate of the full collection: about 5.9%.

Cc1ccnc(N/N=C/c2ccco2)n1	none
COc1ccccc1N=Nc1c(O)[nH]c2ccc(Br)cc12	none
Cc1c(C(=O)Nc2ccccn2)oc2ccccc12	AHR act 115 | AHR act confirm 212 | PXR counter 21
COc1cccc(NC(=O)Nc2ccc3c(c2)OCO3)c1	AHR act 110 | AHR act confirm 65 | PXR counter 38
Cc1cc(NC(=O)c2coc(=O)c(Br)c2)ccc1C(C)C	HSP90 refold inh 61.0, GAA850 FXN act 8.4 (no result: DAX1 inh) | HSP90 inh confirm 80.7 | FLuc counter inactive | GAA30 counter 89.0 | GAA850 confirm 49.9
O=C(O)c1ccc(N/N=C/C(Br)=C/c2ccccc2)cc1	HSP90 refold inh 24.1, GAA850 FXN act 10.0 | HSP90 inh confirm 50.3 | FLuc counter 34.6 | GAA30 counter 81.8 | GAA850 confirm 35.9
CN(CC(=O)Nc1ccc(F)cc1)C(=O)Cn1cnc2ccc(Cl)cc2c1=O	none (no result: HSP90 refold inh, HSF-1 act, HSF1 inh)
C=CCn1c(C)cc(C(=O)CN2NS(=O)(=O)c3ccccc3C2=O)c1C	HSP90 refold inh 34.7, GAA850 FXN act 7.7, DAX1 inh 5.4 (no result: HSF-1 act, HSF1 inh) | HSP90 inh confirm 35.5 | FLuc counter 12.3 | GAA30 counter inactive | GAA850 confirm 31.6
Cn1c2ccccc2c(=O)c2ccc(C#CC3(N)CCCCC3)cc21	HSP90 refold inh 33.7, GAA850 FXN act 10.5 | HSP90 inh confirm 30.1 | FLuc counter inactive | GAA30 counter 48.9 | GAA850 confirm 45.7
COc1ccc(/C(N)=N/OC(=O)c2cccs2)cc1	none
Cc1c(-c2ccccn2)c(=O)[nH]n1-c1ccc(F)cc1	HSP90 refold inh 21.7, AHR act 90.7 | HSP90 inh confirm 29.6 | FLuc counter inactive | AHR act confirm 77.2 | PXR counter 11.0
CCOC(=O)CS(=O)(=O)c1nc(-c2ccc(F)cc2)cc(C(F)(F)F)n1	HSP90 refold inh 53.1, HSF-1 act 88.4, GAA850 FXN act 21.4 | HSP90 inh confirm inactive | FLuc counter inactive | GAA30 counter inactive | GAA850 confirm inactive
NC(=S)N/N=C/c1cn(-c2ccccc2)nc1-c1cccnc1	HSP90 refold inh 30.2, GAA850 FXN act 7.8 | HSP90 inh confirm inactive | FLuc counter inactive | GAA30 counter 63.0 | GAA850 confirm 18.6
COc1ccc(N=Nc2c(C)[nH]c3ccccc23)cc1	none (no result: HSP90 refold inh)
CCCc1nn(C)c(C(=O)Nc2ccccc2)c1Cl	HSP90 refold inh 35.8, AHR act 82.1 | HSP90 inh confirm 52.0 | FLuc counter 53.8 | AHR act confirm 89.1 | PXR counter 13.3
CCC(=O)N(Cc1cc2cc(C)c(C)cc2[nH]c1=O)C1CCCCC1	none
O=C(COC(=O)CNC(=O)c1ccc(Cl)c([N+](=O)[O-])c1)NNC(=O)c1ccccc1F	none (no result: HSP90 refold inh, HSF-1 act, HSF1 inh)
O=C(NCc1cccc(Br)c1)C1CC(c2ccc(C(F)(F)F)cc2)=NO1 (stereo not given)	none (no result: HSP90 refold inh)
O=C(NCc1ccccc1)c1cc(C2COCCN2C(=O)c2ccccc2)on1 (stereo not given)	none (no result: HSP90 refold inh, HSF-1 act, HSF1 inh, AHR act, DAX1 inh)
COc1ccc(C2=NN(c3ccc(C(=O)O)cc3)C(c3ccc(OC)c(OC)c3)C2)cc1 (stereo not given)	HSP90 refold inh 19.4, GAA850 FXN act 11.4 | HSP90 inh confirm 46.0 | FLuc counter 38.4 | GAA30 counter 31.4 | GAA850 confirm 18.9
CC(=O)N(/N=C1\Sc2ccccc2C1=O)c1ccccc1C	HSP90 refold inh 34.9, AHR act 90.0 | HSP90 inh confirm 73.8 | FLuc counter inactive | AHR act confirm 75.7 | PXR counter 18.6
COc1ccc(C)cc1NC(=O)c1ccc2c(c1)OCO2	AHR act 104 | AHR act confirm 116 | PXR counter 26
CCOc1ccc(OCc2cccc(C(=O)N3CCCCCC3)c2)cc1	HSP90 refold inh 28.0, GAA850 FXN act 7.8 | HSP90 inh confirm 56.4 | FLuc counter 52.0 | GAA30 counter 104.9 | GAA850 confirm 34.9
Oc1c(C=Nc2ccccc2)sc2ccccc12	HSP90 refold inh 38.5, GAA850 FXN act 10.2 | HSP90 inh confirm 84.0 | FLuc counter 80.0 | GAA30 counter 112.4 | GAA850 confirm 37.9
ONC(=Nc1ccc(Cl)cc1)c1ccc(Cl)cc1	HSF-1 act 55, AHR act 117 | AHR act confirm 115 | PXR counter 12
O=C(COc1ccc(Cl)cc1)NCCNC(=O)c1cnccn1	none
CCOc1ccc(C(=O)NNC(=O)CN2C(=O)C3CC=CCC3C2=O)cc1OC (stereo not given)	none (no result: HSP90 refold inh, HSF-1 act, HSF1 inh)
Cc1ccc(S(=O)(=O)N2CCCC2C(=O)Oc2ccccc2)cc1 (stereo not given)	none
CCCCN(C)c1c(C)nc2ccc(C(=O)N3CCN(C(C)=O)CC3)cn12	none (no result: HSP90 refold inh, HSF-1 act, HSF1 inh, AHR act, DAX1 inh)
Cc1ccc2c(CN3CCCCC3)cc(=O)oc2c1	none
Cc1noc(C)c1-c1ccc(C(=O)NC2CCCCC2)c2occc12	none (no result: HSP90 refold inh, HSF-1 act, HSF1 inh, AHR act, DAX1 inh)
Cc1ccc2nc(-c3ccc(O)c(O)c3)cn2c1	HSP90 refold inh 30.2, GAA850 FXN act 10.5 | HSP90 inh confirm 41.1 | FLuc counter 9.7 | GAA30 counter 122.5 | GAA850 confirm 49.5
Cc1ccccc1C(=O)O/N=C(\N)c1ccccc1	HSP90 refold inh 23.7, AHR act 79.4 | HSP90 inh confirm 49.0 | FLuc counter 76.9 | AHR act confirm 95.0 | PXR counter inactive
CCc1ccc2oc(-c3cccc(N)c3)nc2c1	HSP90 refold inh 18.1, AHR act 83.4 | HSP90 inh confirm 59.7 | FLuc counter 57.7 | AHR act confirm 90.4 | PXR counter 12.2
Cc1cc(NC(=O)c2oc3ccccc3c2C)ccc1-n1cnnn1	AHR act 99 | AHR act confirm 100 | PXR counter 14
O=C(Nc1cccnc1Cl)c1ccc(Cl)cc1	none
CC1=C(C)CC(C(=O)NCc2ccc3c(c2)OCO3)C(C(=O)O)C1 (stereo not given)	none
O=C(C[n+]1ccc(/C=N/O)cc1)NC(=O)Nc1ccccc1	none (no result: HSP90 refold inh, HSF-1 act, HSF1 inh)
COc1cccc(CNS(=O)(=O)c2c(C(=O)N3CCCC3)c(C)n(C)c2C)c1	none
